Records with an inconclusive call do not appear. Activity calls are given as the source filed them. The call rests on the fitted dose curve; in most records, active means well fitted inhibition curve with a large enough effect; inconclusive means small, poorly fitted or top-dose-only effect; inactive means flat fitted curve, though single readings scatter.

Experimental findings from PubChem BioAssay AID624308 (National Center for Advancing Translational Sciences (NCATS), 2012) are described below.

The target in the experiment is Peptidyl-prolyl cis-trans isomerase NIMA-interacting 1 (Homo sapiens) (UniProt Q13526). The experiment is described as follows: qHTS Assay to Find Inhibitors of Pin1: Hit Validation. The following applies: Pin1 FP peptide displacement, HiFluor488 probe; series mostly up to 57.5 µM; activity, negative = inhibition: at the top concentration. The source says: The unique chemical properties of Pro allow for the adoption of two completely distinct amide bond conformations (cis and trans). Peptidyl-prolyl cis/trans isomerases (PPIases) are evolutionary conserved enzymes that catalyze cis/trans isomerization of peptidyl-prolyl peptide bonds. Distinct from all other PPIases such as cyclophilins and FK506-binding proteins (FKBPs), Pin1 binds a subset of phos.Ser/Thr-Pro-containing proteins using its protein-targeting WW domain and isomerizes only specific phos.Ser/Thr-Pro bonds, which cannot be effectively catalyzed by other known PPIases. Pin1-catalyzed conformational regulation can control a spectrum of activities of many key regulators in diverse cellular processes such as cell growth, genotoxic and other stress responses, immune response, germ cell development, neuronal differentiation and survival. Pin1 has emerged as a novel molecular timer that modulates its multiple targets at various steps of a given cellular process to synergistically control the amplitude and duration of a cellular response or process. Importantly, Pin1 is tightly regulated by multiple levels and its deregulation has an important role in a growing number of pathological conditions, including cancer, Alzheimer's disease, aging, asthma and microbial infection, providing a potentially new therapeutic option. The goal of this screen is to find small-molecule inhibitors of Pin1 using a fluorescence polarization competition assay. A HiFluor-488-labeled peptide binds to the active site of Pin1 and can be displaced by compounds. Compounds were screened as a concentration-titration series that ranged from 57 uM to 0.7 nM. This is the hit validation to test the hits identified in the primary screen. NIH Molecular Libraries Probe Production Network [MLPCN] NIH Chemical Genomics Center [NCGC] MLPCN Grant: R03 DA031663 PI Name: Dr. Kun Ping Lu, Beth Israel Deaconess Medical Center
Peptidyl-prolyl cis-trans isomerase NIMA-interacting 1 (Homo sapiens), sequence (Q13526 whole entry, looked up, the tested form may be a part): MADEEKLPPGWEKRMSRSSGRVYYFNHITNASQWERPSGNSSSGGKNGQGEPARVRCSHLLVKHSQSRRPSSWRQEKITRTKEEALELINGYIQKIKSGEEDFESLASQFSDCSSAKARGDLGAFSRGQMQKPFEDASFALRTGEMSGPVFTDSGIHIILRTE
Pin1 (0.6 uM) was dispensed into black, solid 1536-well plates at 2 uL/well in 10 mM HEPES (pH 7.5), 10 mM NaCl, 0.01% Tween20, 1 mM DTT, and 1% glycerol. Then, 23 nL of compounds or DMSO were delivered to each well using a pin tool. Two uL of Pin1-1b-HiFluor488 peptide (10 mM HEPES (pH 7.5), 10 mM NaCl, 0.01% Tween20, 1 mM DTT, and 1% glycerol, 0.02 uM Pin1-1b-HiFluor488) was then dispensed, and plates were incubated at room temperature for 10 min. The plates were measured on a ViewLux plate reader for fluorescence polarization signal using a 480/20 nM nm excitation filter and 540/25 nM nm S and P emission filters with a 20 second exposure. The %Activity was determined from the corrected fluorescence polarization values. Unlabeled Pin1-1c peptide was used as a control (3.5 mM two-fold serial; 20 uM final concentration) along with a 1x (0.3 uM) and 0x (no-enzyme) Pin1 enzyme control to normalize %Activity of identified inhibitors; 0x enzyme values corresponded to 100%Activity (full inhibition), while 1x Pin1 enzyme values were used to normalize 0%Activity (no inhibition). Concentration-response curves were fitted to the signals arising from the resulting fluorescence polarization. The concentration-effect curves were then classified based on curve quality (r2), response magnitude and degree of measured activity, and compounds were subsequently categorized based on their curve class. […] Keywords: Peptidyl prolyl isomerase, Pin1, fluorescence polarization, MLSMR, MLPCN, NIH Roadmap, qHTS, NCGC
(Quantitative high-throughput screening tests each substance at several concentrations.)
For `O=C1c2ccccc2C(=O)c2c(O)c(O)cc(O)c21`, the Potency is 26.9 µM (active).

In the case of `O=S(=O)(O)c1cc(O)c2cc(Nc3ccccc3)ccc2c1`, the Potency was 10.7 µM (active).

With `CC(=O)Nc1ccc(Nc2c3c4c(cccc4n(C)c2=O)C(=O)c2ccccc2-3)cc1`, the Potency was 3.38 µM (active).

On to `COc1cccc2c1C(=O)c1c(O)c3c(c(O)c1C2=O)C[C@](O)(C(C)=O)C[C@H]3O[C@@H]1C[C@@H](N)[C@@H](O)[C@@H](C)O1`, for which the “activity, negative = inhibition” value was -19.5% (inactive).

Take `CCCCCC(=O)Nc1cc(S(=O)(=O)O)cc2cc(S(=O)(=O)O)cc(O)c12`: the Potency was 1.69 µM (active).

`COc1ccccc1Nc1ccc2c(O)cc(S(=O)(=O)O)cc2c1`: the Potency was 1.2 µM (active).

Consider `Cc1ccc2nc(-c3ccc(N=Nc4cc(S(=O)(=O)O)c5ccccc5c4O)cc3)sc2c1S(=O)(=O)O`, for which the Potency was 3.01 µM (active).

For `O=S(=O)(O)c1ccc(O)c2cc(Nc3ccccc3)ccc12`, the Potency was 1.69 µM (active).

As for `COc1ccc(S(=O)(=O)Nc2cc(Sc3ncn[nH]3)c(O)c3ccccc23)cc1`, the “activity, negative = inhibition” value was -0.212% (inactive).

For `O=S(=O)(Nc1cc(Sc2ncn[nH]2)c(O)c2ccccc12)c1ccccc1`, the “activity, negative = inhibition” value was -0.289% (inactive).
